# Experimental data reported in PubChem BioAssay (NCI).
# The panel holds about 83,000 compounds, 20% with a hit somewhere; the sample as a whole holds those more often.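 The endpoint reported here, percent growth, reads 100 for growth as untreated, 0 for no net growth and -100 for all cells dead.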 Values without a mark were called inactive. Active and inactive are the calls of the source. How the source made its calls: active means growth percent below 10; inactive means the rest.
# Key:
# Experiment in all cases: NCI-60 one-dose screen, 48 h (100 = growth as untreated, 0 = no growth, -100 = all killed)
# NCI-H23 lung = details: 10 µM unless noted
# NCI-H226 lung = details: 10 µM unless noted
# NCI-H322M lung = details: 10 µM unless noted
# NCI-H460 lung = details: 10 µM unless noted
# HOP-92 NSCLC = details: 10 µM
# NCI-H522 lung = details: 10 µM
# A549/ATCC NSCLC = details: 10 µM unless noted
# 786-0 renal = details: 10 µM unless noted
# COLO 205 colon = details: 10 µM unless noted
Structure (SMILES),growth (NCI-H23 lung),growth (NCI-H226 lung),growth (NCI-H322M lung),growth (NCI-H460 lung),growth (HOP-92 NSCLC),growth (NCI-H522 lung),growth (A549/ATCC NSCLC),growth (786-0 renal),growth (COLO 205 colon)
O=C(Nc1cccc2[nH]c(C(F)(F)F)nc12)c1ccc(F)cc1,83.7%,86.1%,101%,55%,-9.1% (active),51.3%,72.8%,91.9%,95.1%
COc1cc(N2C(=O)C=CC2=O)ccc1N1C(=O)C=CC1=O,105%,105%,116%,104%,93.1%,-59.8% (active),103%,107%,53%
CC(=O)OC1/C=C\CC/C=C\C1 (configuration not stated),121%,102%,102%,102%,92.8%,102%,100%,102%,121%
Cc1ccc2c(c1)C(=O)CCS2,100%,101%,93.5%,117%,89.1%,95.2%,97.2%,101%,98.2%
CCOC(=O)C1=C(C(F)(F)F)NC(=S)NC1CN1C(=O)c2ccccc2C1=O (configuration not stated),87.5%,116%,103%,106%,82.3%,111%,118%,99.7%,119%
CC/C(=N\Nc1nc2ccccc2n1C)c1ccccn1,7.14% (active),-0.758% (active),21%,1.28% (active),29.2%,18.7%,2.95% (active),2.44% (active),21.9%
C/C(=N\Nc1ccc(Cl)cn1)c1ccccn1,11.6%,-8.37% (active),9.31% (active),0.782% (active),29%,6.6% (active),6.73% (active),8.74% (active),9.59% (active)
c1cc[c]([Bi]([c]2ccccc2)[c]2ccccc2)cc1,93.9%,95.8%,88%,96.2%,74.1%,104%,102%,94%,105%
C/C(=N\Nc1ccc(Cl)cn1)c1ccc2ccccc2n1,21%,-5.19% (active),16.4%,3.21% (active),34.4%,11.9%,4.29% (active),12.9%,9.81% (active)
CC1Cc2cc(F)ccc2-n2cccc21 (configuration not stated),98.5%,154%,100%,98.7%,73.8%,101%,104%,111%,94.6%
COc1cccc2c1n([O-])c1cccc(OC)c1[n+]2=O,58.8%,97.8%,107%,47.8%,94.3%,53.5%,70.6%,84.2%,97.6%
COC(=O)c1ccc2[nH]c(O)c(C(=Nc3ccc(N(C)C(=O)CN4CCN(C)CC4)cc3)c3cccc(OC)c3)c2c1,7.62% (active),32.4%,21.8%,7.31% (active),48.3%,12.1%,9.85% (active),10.4%,-55.8% (active)
CC(=N\N=C(N)N)/C(=N/N=C(N)N)c1ccccc1,43.1%,91.4%,76.4%,93.3%,95.2%,94.4%,86.2%,101%,6.49% (active)
CC(=O)N1N=C(c2ccc(Cl)cc2)CC1c1cn(-c2ccccc2)nc1-c1ccc([N+](=O)[O-])cc1 (configuration not stated),101%,93.6%,83.1%,101%,117%,103%,108%,104%,93.9%
COc1ccc(C(=O)CN2C(=O)NC(c3ccccc3)(c3ccccc3)C2=O)cc1,103%,93.2%,110%,102%,71.5%,96.5%,103%,109%,115%
Cc1nn(-c2ccccc2)c(N)c1N=C1NC(=O)/C(=C/c2ccc(Cl)cc2)S1,78.2%,83.5%,81.8%,92.6%,79.9%,87.1%,80.6%,94.7%,88.4%
NC(N)=Nc1ccc(/C=C2\C=Cc3ccccc32)cc1,69.9%,74.6%,70.5%,63.5%,9.95% (active),42.7%,78.6%,67.3%,-77.9% (active)
Brc1c(-c2ccncc2)nc2n1CCS2,113%,93.4%,107%,103%,73.9%,76.5%,94.1%,26.3%,120%
CC1C(=O)CCCC1=O,113%,121%,99.4%,120%,106%,90.9%,102%,103%,114%
COc1ccc(-c2cn3ccnc3c(-c3ccc4ncn(C5CCCCC5)c4c3)n2)cc1,37.9%,64.1%,68.5%,8.91% (active),47.7%,-20.9% (active),31.4%,16.8%,-8.01% (active)
C[C@@H](c1ccc2c(c1)[nH]c1ccc(Cl)cc12)c1nc2ccccc2[nH]1,91.2%,95.3%,87.3%,101%,120%,78.7%,104%,103%,123%
CCOc1nc(-c2ccccc2)cc2c(O)c(C(=O)N/N=C/c3ccccc3O)[nH]c(=O)c12,62.7%,106%,107%,107%,82.8%,81.9%,85.3%,103%,105%
CCCCCCCCc1ccc(OCCOCC[N+](C)(C)CC)cc1 (tested in a mixture with another compound),26.8%,56.5%,94%,39.9%,6.23% (active),3.68% (active),69.5%,87.8%,-42.1% (active)
C=CCN(C)C,102%,97.3%,114%,108%,110%,93.7%,100%,106%,121%
NC(=O)c1c(Nc2ccccc2)nn2cc(-c3nc4ccccc4s3)c(N)nc12,95.2%,85.5%,103%,98.6%,93.2%,91.4%,105%,109%,106%
COC1NC(Cl)=C(C#N)C(C#N)(C#N)C1(C)C (configuration not stated),108%,108%,121%,114%,97.2%,104%,109%,87.2%,124%
O=c1oc2ccc3ccccc3c2cc1-c1ccnc2[nH]c(=S)[nH]c(=O)c12,94.7%,94.5%,92.9%,103%,88.3%,88%,97%,97.5%,111%
Clc1ccc(N/N=C/c2ccccn2)nc1,6.51% (active),-12.3% (active),23.6%,3.11% (active),39.7%,37.5%,11.2%,7.14% (active),13.6%
